Laboratory results as given in PubChem BioAssay (NCI).
This is part of a sample that, as a whole, favours compounds with a hit. Of some 83,000 tested, about 20% had one in any assay.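 Negative percent growth values reflect cell death: -40 means 40% of the cells present at the start died, and -100 means all died.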 Unmarked numbers belong to inactive results. Activity calls are given as the source filed them. Rule for the calls: active = growth percent below 10; inactive = the rest.

Key:
Test in all cases: NCI-60 one-dose screen, 48 h (100 = growth as untreated, 0 = no growth, -100 = all killed)
Details in all cases: 10 µM unless noted
NCI-H23 lung = test system: NCI-H23 lung
NCI-H226 lung = test system: NCI-H226 lung
NCI-H322M lung = test system: NCI-H322M lung
HOP-62 NSCLC = test system: HOP-62 NSCLC
NCI-H460 lung = test system: NCI-H460 lung
HOP-92 NSCLC = test system: HOP-92 NSCLC
NCI-H522 lung = test system: NCI-H522 lung
A549/ATCC NSCLC = test system: A549/ATCC NSCLC
786-0 renal = test system: 786-0 renal
COLO 205 colon = test system: COLO 205 colon

Row | SMILES | growth (NCI-H23 lung) | growth (NCI-H226 lung) | growth (NCI-H322M lung) | growth (HOP-62 NSCLC) | growth (NCI-H460 lung) | growth (HOP-92 NSCLC) | growth (NCI-H522 lung) | growth (A549/ATCC NSCLC) | growth (786-0 renal) | growth (COLO 205 colon)
1 | NCCCNc1nc2ccccc2c2c(=O)c3cccc(F)c3sc12 | 50.5% | 64.1% | 46.8% | 48.1% | -57% (active) | 35.8% | 38.7% | 24% | 52.6% | -43.7% (active)
2 | CCN(CC)CCNC(=O)c1cn2ncnc(Oc3ccc(NC(=O)Nc4ccc(Cl)c(C(F)(F)F)c4)cc3)c2c1C | -83.6% (active) | 6% (active) | 4.06% (active) | -78.5% (active) | -74.4% (active) | -39.1% (active) | -63% (active) | -85.2% (active) | -89.9% (active) | -73.4% (active)
3 | c1cc(NCCc2ccncc2)nc(-n2cnc3ccccc32)c1 | 95.3% | 76.6% | 81.4% | 90.7% | 79% | 93% | 78.8% | 78.8% | 92% | 123%
4 | N#Cc1cccc(NC(=O)c2cc(-c3ccc(F)cc3F)ccc2O)c1 | 1.56% (active) | 3.58% (active) | 1.78% (active) | 23% | 6.49% (active) | -24.2% (active) | -3.38% (active) | 27.3% | 31.1% | 107%
5 | CCc1cccc2c1S/C(=C/c1ccc(Cl)cc1)C2=O | 79.6% | 87.2% | 85.4% | 80.9% | 102% | 83.5% | 91.7% | 97.4% | 100% | 108%
6 | C#Cc1cccc(NC(=O)c2ccc(NC(=O)C=C)cc2)c1 | 99.1% [8.25 µM] | 88.1% [8.25 µM] | 84.4% [8.25 µM] | 95.2% [8.25 µM] | 94.5% [8.25 µM] | 90% [8.25 µM] | 45.4% [8.25 µM] | 69.6% [8.25 µM] | 56.5% [8.25 µM] | 115% [8.25 µM]
7 | CCc1ccc(Oc2c(-c3ccc(OCc4ccc(Cl)cc4)cc3O)n[nH]c2C(F)(F)F)cc1 | 3.59% (active) | 24.8% | 35.3% | 57.5% | 3.21% (active) | -17.2% (active) | -22.9% (active) | 33.5% | 64.4% | 95.7%
8 | CNc1nc2c(s1)C(c1cc(F)ccc1F)CC(=O)N2 (stereo not given) | 85.9% | 84.8% | 92.2% | 69.1% | 82.3% | 85.5% | 51.3% | 87% | 83.9% | 83.7%
9 | Cc1ccc(C(C)C)cc1C(=O)C[n+]1ccccc1 | 113% | 105% | 96.8% | 91.6% | 109% | 100% | 81.7% | 101% | 96.4% | 112%
10 | CCCCCCn1c(-c2ccc(C(=O)O/N=C(\N)c3ccc4ccccc4c3)cc2)nc(-c2ccccc2)c1-c1ccccc1 | 44.3% | 80.3% | 83.6% | 81.7% | 58.5% | 16% | 47.9% | -33.5% (active) | 4.48% (active) | 77.2%
11 | C=C(C)C1CCC2(C)OC2C1 (stereo not given) | 111% | 98.8% | 94.9% | 94.6% | 103% | 117% | 105% | 127% | 98.7% | 142%
12 | COc1ccc(/C=N/Nc2cc(=O)[nH]c3ccc(Cl)cc23)cc1 | 20.2% | 80.4% | 66.3% | 71.9% | 23.9% | 70.8% | -42.7% (active) | 40.2% | 62.1% | 83.3%
13 | CNCCCC12CCC(c3ccccc31)c1ccccc12 | 92.1% | 107% | 92% | 82.9% | 97.3% | 48.5% | 88.8% | 90.1% | 65.7% | 7.78% (active)
14 | CCn1cnc2c1c(=O)[nH]c(=O)n2CC1CCC(CNS(=O)(=O)c2ccc(OC3CCOCC3)c(F)c2)CC1 (stereo not given) | 57.5% | 55.7% | 66.7% | 36.5% | 72.6% | 31% | 39.4% | 54.9% | 47.4% | 45.3%
15 | Cc1ccc(C(CC(=O)O)c2c(C)[nH][nH]c2=O)cc1 (stereo not given) | 95.3% | 102% | 104% | 97.9% | 108% | 118% | 94.5% | 105% | 96% | 113%
16 | CN1C(=O)CNC(=O)[C@H](NC(=O)c2nc3ccccc3cc2O)CSSC[C@H]1C(=O)NCCc1nc2ccccc2cc1O | 64.1% | 83.8% | 62.9% | 82.1% | 8.06% (active) | 128% | 42.9% | 38.8% | 112% | 1.34% (active)
17 | COc1ccc2c(c1)nc(NNC(=O)c1cnccn1)c1cccn12 | 33.4% | 39.3% | 28.5% | 28.6% | 7.94% (active) | 64.3% | 9.5% (active) | 24.6% | 26.1% | 7.24% (active)
18 | COc1cc(Nc2cn[nH]c2-c2ccc(Cl)cc2)cc(OC)c1OC | 6.84% (active) | 65.2% | 79.7% | 36.7% | 33.2% | 50.7% | 21.7% | 51% | 53.5% | 37.6%
19 | CC(C)n1cnc2c(Nc3cccc(Cl)c3)nc(N[C@H]3CCCC[C@@H]3N)nc21 | 61.7% | 68.6% | 66.4% | 42.8% | 45.7% | 26.8% | 38.7% | 55.7% | 45.7% | 26.4%
20 | C=C1C(=O)O[C@H]2[C@H]1CC/C(COC(=O)CCSSCCC(=O)OC/C1=C/CC[C@@]3(C)O[C@H]3[C@H]3OC(=O)C(=C)[C@@H]3CC1)=C\CC[C@@]1(C)O[C@@H]21 | 26.4% | 78.1% | 94.6% | 72.3% | 64% | -57.7% (active) | -79.8% (active) | 60.8% | -70.9% (active) | -72.5% (active)
21 | CN1CCN(c2ccc(-c3cc4c(Nc5ccc(F)c(Cl)c5)ncnn4c3)cc2)CC1 | 96.2% | 89% | 32.9% | 103% | 8.58% (active) | 76.8% | 72.5% | 71.4% | 89.6% | 37%
22 | COc1cccc2nc3n(c12)C(c1c(F)cccc1F)SC3 (stereo not given) | 94.8% | 82.7% | 102% | 104% | 99% | 46.4% | 80.4% | 98% | 101% | 106%
23 | CCN(CC)CCCNc1nc2ccccc2c2c(=O)c3cc(Cl)ccc3sc12 | 86.5% | 82.1% | 84.5% | 74.4% | 8.8% (active) | 36.9% | 73.8% | 64.7% | 75.7% | 56.3%
24 | FC(F)(F)c1cc(Nc2ccc3c(OCCCN4CCOCC4)cccc3n2)ccc1Cl | 60.8% | 68.5% | 51.5% | 51.2% | 17.3% | 60.2% | 49.5% | 30.5% | -42.1% (active) | -38.1% (active)
25 | CCOC(=O)c1cn2ncnc(Oc3ccc(NC(=O)NCCN4CCN(C)CC4)c(Cl)c3)c2c1C | 67.8% | 82.3% | 93% | 87.9% | 99.4% | 31.6% | 66.6% | 88.6% | 81.8% | 76.8%
26 | CN1C(=O)N(C)C2Nn3c(s/c(=C\c4ccccc4)c3=O)=NC21 (stereo not given) | 101% | 94.2% | 97% | 97.8% | 108% | 100% | 87.1% | 94.8% | 101% | 111%
27 | CC1=NN(c2ccc(S(=O)(=O)O)cc2)C(=O)C1N=Nc1ccc(-c2ccc(N=Nc3ccc(OS(=O)(=O)c4ccc(C)cc4)cc3)c(S(=O)(=O)O)c2)cc1 (stereo not given) | 87.4% | 85.7% | 93.4% | 93.7% | 96% | 41.1% | 77.8% | 99% | 90.3% | 102%
